This passage reports Potency and outcome results from PubChem BioAssay (Tox21).

Structures are written as SMILES. “And” between values parts separate entries of the source, which are not always exact repeats. Identical values can stand only once. Records with an inconclusive call do not appear. The source made the active and inactive calls. Unless noted, calls come from the whole dose curve; as a rule, active = well fitted curve in the direction sought with a large enough effect in the repeat runs; inconclusive = weak or mixed curves; inactive = no such curve, though single readings can be large; an effect the other way counts as inactive or inconclusive.

The nature of experiment [1]: qHTS assay to identify small molecule antagonists of the sonic hedgehog signaling (Shh) pathway (AID 1259369; calls by dose curve; note: nearly all actives have a fitted effect of over 45% in size; note: potency is the fitted concentration of half-maximal effect). In a few lines:
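Gli1 transcriptional reporter (firefly Luc) in NIH/3T3 background, conditioned-medium activated. 24hr exposure, luminescence endpoint.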
(Quantitative high-throughput screening tests each substance at several concentrations.)

A short description of experiment [2]: qHTS assay to identify small molecule agonists of the androgen receptor (AR) signaling pathway in the presence of an antagonist - cell viability counter screen (AID 1259379).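 Note: MDA-kb2 human breast cancer cells carrying an MMTV luciferase reporter; series mostly up to about 92 µM; nearly all actives have a fitted effect of over 25% in size.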 In a few lines:
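Counter screen for cell viability run in parallel with the AR agonist-mode luciferase assay. MDA-kb2 cells were co-treated with nilutamide (3.0uM final) and compounds, then incubated 16 hr at 37C, and CellTiter-Fluor fluorescence was measured.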

Experiment [3] can be described thus: qHTS assay to identify small molecule agonists of the estrogen receptor beta (ER-beta) signaling pathway - cell viability counter screen (AID 1259380). Note: nearly all actives have a fitted effect of over 30% in size. In a few lines:
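In this qHTS counter screen, HEK293T cells carrying an ER-beta/UAS beta-lactamase reporter, grown in 2% charcoal-stripped FBS, received compound for 16 hr; ATP-based CellTiter-Glo luminescence was then read after 30 min at room temperature.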

Experiment [4] can be described thus: qHTS assay to identify small molecule antagonists of the estrogen receptor beta (ER-beta) signaling pathway - cell viability counter screen (AID 1259382).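 Note: HEK293T cells carrying ER-beta-UAS-bla reporter stimulated with estradiol; series mostly up to about 92 µM; nearly all actives have a fitted effect of over 55% in size.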 Summed up:
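HEK293T ER-beta-UAS-bla, 2% charcoal-stripped FBS; compounds + 1nM E2 16 hr 37C; CellTiter-Glo luminescence, 30 min RT.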

The target of experiment [5] is Estrogen receptor (Homo sapiens) (UniProt P03372). Nature of the experiment: qHTS assay to identify small molecule agonists of the estrogen receptor alpha (ER-alpha) signaling pathway in the presence of an antagonist (AID 1259383; calls by dose curve; note: top concentration of the series differs between compounds; nearly all actives have a fitted effect of over 15% in size). Summed up: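 ER-alpha agonism measured under antagonist challenge: 10.0nM ICI-182,780 (final) plus compound, 15 concentrations, 22hr, VM7Luc4E2 ERE-luciferase cells. Read by luminescence.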
Estrogen receptor (Homo sapiens), sequence (P03372 whole entry, looked up): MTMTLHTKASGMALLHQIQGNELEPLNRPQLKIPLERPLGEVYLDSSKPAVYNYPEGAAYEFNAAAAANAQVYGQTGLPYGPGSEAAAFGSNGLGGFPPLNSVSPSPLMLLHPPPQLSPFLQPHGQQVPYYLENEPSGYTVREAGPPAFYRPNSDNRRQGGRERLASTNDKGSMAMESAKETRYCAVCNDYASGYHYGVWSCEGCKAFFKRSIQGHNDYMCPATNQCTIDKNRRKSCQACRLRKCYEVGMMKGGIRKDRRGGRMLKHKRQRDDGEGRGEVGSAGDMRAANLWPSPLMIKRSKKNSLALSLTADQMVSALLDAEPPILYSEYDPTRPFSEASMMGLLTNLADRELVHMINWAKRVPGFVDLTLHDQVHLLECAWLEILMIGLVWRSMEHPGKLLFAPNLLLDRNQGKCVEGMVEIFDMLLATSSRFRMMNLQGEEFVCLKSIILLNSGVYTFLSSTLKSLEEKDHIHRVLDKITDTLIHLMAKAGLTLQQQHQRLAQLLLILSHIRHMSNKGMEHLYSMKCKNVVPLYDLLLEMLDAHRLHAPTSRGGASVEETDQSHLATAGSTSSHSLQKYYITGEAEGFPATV

Experiment [6] addresses Thyrotropin receptor (Homo sapiens) (UniProt P16473). Nature of the experiment: qHTS assay to identify small molecule antagonists of the thyroid stimulating hormone receptor (TSHR) signaling pathway (AID 1259385; calls by dose curve; note: nearly all actives have a fitted effect of over 20% in size). Summed up:
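TSHR-HEK293 cells were plated and held 18 h at 37C/5% CO2, then given compound plus Ro20-1724 and stimulated with TSH at 1.5 ng/mL final. After 30 min at room temperature, cAMP was detected with cAMP-d2/anti-cAMP-cryptate (1 h) by fluorescence.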

Experiment [7] can be described thus: qHTS assay to identify small molecule agonists of the estrogen receptor alpha (ER-alpha) signaling pathway in the presence of an antagonist - cell viability counter screen (AID 1259386).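 Note: series mostly up to about 92 µM; cells exposed to compounds for 22 h at 37 °C before the viability read; nearly all actives have a fitted effect of over 30% in size.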 Summed up: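 Steps: 5-day stripped-FBS culture; seed and incubate 24hr; add ICI-182,780 (10.0nM final); pin 15-point compound titration; incubate 22hr at 37C; add CellTiter-Fluor at 21hr; read fluorescence.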

Experiment [8] has as its target Progesterone receptor (Homo sapiens) (UniProt P06401). In words: qHTS assay to identify small molecule agonists of the progesterone receptor (PR) signaling pathway (AID 1346784; calls by dose curve; note: nearly all actives have a fitted effect of over 30% in size). Summed up: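 Agonist mode, quantitative HTS format in a HEK 293T line expressing a UAS-controlled beta-lactamase reporter; 16 hr compound exposure at 37C in 2% charcoal-stripped FBS, then LiveBLAzer B/G FRET fluorescence.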

For experiment [9] the target is unchanged. In words: qHTS assay to identify small molecule antagonists of the progesterone receptor (PR) signaling pathway (AID 1346795; active = well fitted inhibition curve with a large enough effect in the signal ratio in the repeat runs, not every such curve was filed as active; the % refers to the signal ratio; note: potency is the fitted concentration of half-maximal effect). In a few lines:
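HEK293T PR-UAS-bla reporter cells in charcoal-stripped serum (2%) received compound after a 6 hr settling period, followed by R5020 agonist at 1 nM final; 16 hr incubation preceded the FRET substrate step and fluorescence measurement.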

The nature of experiment [10]: qHTS assay to identify small molecule antagonists of the progesterone receptor (PR) signaling pathway - cell viability counter screen (AID 1346798). Note: series mostly up to about 92 µM; nearly all actives have a fitted effect of over 50% in size. Summed up: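 Same-well multiplex: after 16 hr at 37C with compound and R5020 stimulation, HEK293T cells carrying a UAS-bla reporter received LiveBLAzer substrate (2 hr RT), then CellTiter-Glo (30 min RT) for luminescent viability.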

The nature of experiment [11]: qHTS assay to identify small molecule antagonists of the TGF-beta/Smad signaling pathway - cell viability counter screen (AID 1346824). Note: nearly all actives have a fitted effect of over 50% in size. Summed up: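 SBE-bla HEK 293T cells were plated overnight at 37 C, then given compounds in DMSO plus TGF-beta1 (added as 0.25 ng/mL solution) for 5 hr. After the bla read, CellTiter-Glo was added to the same wells and luminescence read after 30 min at room temperature.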

Experiment [12] is described as follows: qHTS assay to identify small molecule agonists of the TGF-beta/Smad signaling pathway - cell viability counter screen (AID 1346829). Note: top concentration of the series differs between compounds; nearly all actives have a fitted effect of over 45% in size. In a few lines:
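CellTiter-Glo luminescence readout; SBE-bla HEK 293T cells, overnight plating, compound 5 hr at 37 C/5% CO2, then bla substrate 2 hr RT, then CellTiter-Glo 30 min RT.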

Experiment [13] is described as follows: qHTS assay to identify small molecule agonists of the TGF-beta/Smad signaling pathway (AID 1346859; active = well fitted activation curve with a large enough effect in the signal ratio in the repeat runs, not every such curve was filed as active; the % refers to the signal ratio; note: series mostly up to about 77 µM). In a few lines:
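Smad-responsive beta-lactamase reporter cells (HEK 293T) received compounds from DMSO stocks after overnight attachment, were incubated 5 hr, then treated 2 hr with FRET substrate before dual-emission fluorescence measurement (405 nm excitation).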

Experiment [14] in a line: qHTS assay to identify small molecule agonists of the progesterone receptor (PR) signaling pathway - cell viability counter screen (AID 1346799; calls by dose curve; note: nearly all actives have a fitted effect of over 45% in size). In a few lines: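 Counter screen for cytotoxicity: compound-treated PR-UAS-bla HEK293T cells (16 hr, 37C, 5% CO2) were assayed with CellTiter-Glo, luminescence measured after 30 min at room temperature.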
Experiment [15] deals with Thyrotropin-releasing hormone receptor (Homo sapiens) (UniProt P34981). Nature of the experiment: qHTS assay to identify small molecule antagonists of the thyrotropin-releasing hormone receptor (TRHR) signaling pathway (AID 1346877; active = well fitted inhibition curve with a large enough effect in the repeat runs, not every such curve was filed as active; note: series mostly up to about 51 µM). Summed up: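 Human TRHR in HEK293 cells; inhibition of the intracellular calcium rise triggered by 1 nM TRH was followed by fluorescence over 3 min. Compounds were run at 15 concentrations, three replicates each.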
Thyrotropin-releasing hormone receptor (Homo sapiens), sequence (P34981 whole entry, looked up): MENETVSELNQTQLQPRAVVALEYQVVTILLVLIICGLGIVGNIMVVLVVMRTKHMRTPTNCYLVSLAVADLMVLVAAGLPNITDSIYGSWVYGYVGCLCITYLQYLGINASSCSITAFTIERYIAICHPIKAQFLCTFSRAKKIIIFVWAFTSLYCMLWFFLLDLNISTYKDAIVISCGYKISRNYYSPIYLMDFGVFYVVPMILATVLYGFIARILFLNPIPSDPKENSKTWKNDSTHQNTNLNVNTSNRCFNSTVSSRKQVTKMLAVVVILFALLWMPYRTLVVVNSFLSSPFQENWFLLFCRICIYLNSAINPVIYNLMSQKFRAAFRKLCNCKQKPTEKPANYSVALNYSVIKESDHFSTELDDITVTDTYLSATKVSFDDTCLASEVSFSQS

The target is the same in experiment [16]. Nature of the experiment: qHTS assay to identify small molecule agonists of the thyrotropin-releasing hormone receptor (TRHR) signaling pathway (AID 1346891; calls by dose curve;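 note: HEK293 cells expressing TRHR with calcium dye readout; series mostly up to about 58 µM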). In a few lines:
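Agonist-mode calcium mobilisation screen: TRHR-transfected HEK293 cells cultured overnight (18 h), dye-loaded for 2 h at 37 °C, exposed to compounds, and monitored by fluorescence for 3 min.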

The nature of experiment [17]: qHTS assay to identify small molecule agonists or antagonists of the thyroid stimulating hormone receptor (TSHR) signaling pathway - wild type cell line counter screen (AID 1259384; calls by dose curve). In a few lines: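 Wild-type HEK293 cells were plated 18 h at 37 C/5% CO2, pin-dosed with compound plus Ro20-1724 medium, held 30 min at room temperature, then given cAMP-d2 and anti-cAMP-cryptate; fluorescence was read after 1 h. Fifteen concentrations, triplicate.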

Progesterone receptor (Homo sapiens), sequence (P06401 whole entry, looked up): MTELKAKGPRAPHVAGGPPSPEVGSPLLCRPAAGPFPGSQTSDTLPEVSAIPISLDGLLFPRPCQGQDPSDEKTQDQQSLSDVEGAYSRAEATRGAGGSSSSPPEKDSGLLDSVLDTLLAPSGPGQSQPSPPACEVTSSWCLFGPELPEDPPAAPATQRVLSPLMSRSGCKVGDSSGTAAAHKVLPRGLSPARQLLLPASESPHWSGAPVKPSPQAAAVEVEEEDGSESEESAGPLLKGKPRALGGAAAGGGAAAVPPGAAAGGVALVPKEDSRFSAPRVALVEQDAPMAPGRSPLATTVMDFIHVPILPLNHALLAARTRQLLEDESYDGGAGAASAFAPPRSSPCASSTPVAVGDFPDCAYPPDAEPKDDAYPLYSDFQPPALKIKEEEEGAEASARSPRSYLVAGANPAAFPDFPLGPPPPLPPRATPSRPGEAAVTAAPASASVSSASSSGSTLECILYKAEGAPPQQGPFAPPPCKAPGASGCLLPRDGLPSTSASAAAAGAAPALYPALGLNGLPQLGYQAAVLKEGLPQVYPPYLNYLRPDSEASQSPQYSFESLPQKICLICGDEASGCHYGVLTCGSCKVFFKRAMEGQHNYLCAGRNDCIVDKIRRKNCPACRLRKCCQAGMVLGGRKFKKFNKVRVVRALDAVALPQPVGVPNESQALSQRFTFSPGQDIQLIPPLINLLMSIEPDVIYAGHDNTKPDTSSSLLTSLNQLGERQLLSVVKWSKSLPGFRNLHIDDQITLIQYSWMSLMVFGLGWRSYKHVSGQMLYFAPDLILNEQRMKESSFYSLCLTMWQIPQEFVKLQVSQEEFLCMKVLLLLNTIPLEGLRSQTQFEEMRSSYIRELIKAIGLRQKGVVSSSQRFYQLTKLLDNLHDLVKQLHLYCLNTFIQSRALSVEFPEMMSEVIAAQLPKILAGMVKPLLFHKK
Thyrotropin receptor (Homo sapiens), sequence (P16473 whole entry, looked up): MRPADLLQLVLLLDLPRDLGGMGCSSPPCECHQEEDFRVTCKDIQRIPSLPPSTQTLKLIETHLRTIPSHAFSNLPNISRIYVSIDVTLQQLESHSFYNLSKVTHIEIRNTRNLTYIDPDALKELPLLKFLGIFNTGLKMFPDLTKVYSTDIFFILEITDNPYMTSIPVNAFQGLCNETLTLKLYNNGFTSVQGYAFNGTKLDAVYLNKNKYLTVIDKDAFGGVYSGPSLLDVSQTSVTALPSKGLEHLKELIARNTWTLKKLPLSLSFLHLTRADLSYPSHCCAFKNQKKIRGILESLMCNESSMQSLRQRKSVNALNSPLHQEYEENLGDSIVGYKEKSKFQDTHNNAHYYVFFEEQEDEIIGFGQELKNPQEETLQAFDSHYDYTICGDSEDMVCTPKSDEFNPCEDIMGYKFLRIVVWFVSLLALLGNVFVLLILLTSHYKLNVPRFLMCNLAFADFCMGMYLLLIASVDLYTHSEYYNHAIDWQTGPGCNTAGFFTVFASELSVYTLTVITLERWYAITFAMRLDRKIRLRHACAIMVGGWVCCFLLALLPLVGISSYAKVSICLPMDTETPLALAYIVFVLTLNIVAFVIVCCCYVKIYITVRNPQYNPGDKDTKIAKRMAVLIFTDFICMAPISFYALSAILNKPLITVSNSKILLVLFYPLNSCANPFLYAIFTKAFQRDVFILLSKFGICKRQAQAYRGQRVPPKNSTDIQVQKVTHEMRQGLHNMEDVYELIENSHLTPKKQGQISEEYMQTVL

As to `CC(=O)OC/C=C(\C)CCC=C(C)C`, the Potency entry in experiment [1], in experiment [2], in experiment [3], in experiment [4], in experiment [5] and in [6] was “inactive” in each case. Also, the Potency entry in experiment [7], in [8], in [9], in experiment [10], in experiment [11] and in experiment [12] was “inactive” throughout. The Potency result in experiment [13] is “inactive”.

Regarding `CC1(C)C(=O)N(Cl)C(=O)N1Cl`, the Potency result in [1], in experiment [2], in [3], in experiment [4], in experiment [5] and in experiment [6] was “inactive” in each case. The Potency entry in [7], in [8], in [9], in experiment [10], in experiment [14] and in experiment [11] was “inactive” in each case. The Potency result in experiment [12], in experiment [13] and in experiment [15] was “inactive” throughout. The compound was classed as inactive in experiment [16].

As for `CC(=O)Nc1ccc(CC(=O)O)cc1`, the Potency result in experiment [1], in experiment [2], in experiment [3], in [4], in experiment [5] and in experiment [6] was “inactive” in each case. The Potency result in experiment [7], in experiment [8], in experiment [9], in experiment [10], in experiment [14] and in [11] was “inactive” in each case. Moreover, the Potency entry in experiment [12], in experiment [13] and in [15] was “inactive” throughout. For the same compound, the compound was classed as inactive in experiment [16].

Turning to `Clc1cccc(Cl)c1NC1=NCCN1`, the Potency result in [1], in experiment [2], in experiment [3], in experiment [4], in experiment [6] and in experiment [7] was “inactive” in each case. In addition, the Potency entry in experiment [8], in [9], in experiment [10], in experiment [14], in experiment [11] and in [12] was “inactive” throughout. In addition, the Potency result in experiment [13] was “inactive”.

For the compound `Cc1ncc(CO)c(CO)c1O`, the Potency result in experiment [1], in experiment [2], in experiment [3], in experiment [4], in experiment [17] and in experiment [6] was “inactive” in each case. The Potency result in experiment [7], in experiment [8], in [9], in experiment [10], in experiment [14] and in experiment [11] was “inactive” each time. Further, the Potency entry in experiment [12], in experiment [13] and in [15] was “inactive” throughout. In addition, in [16], the outcome was inactive.

Take `Cc1ccc(C)c(S(=O)(=O)O)c1`: the Potency result in experiment [1], in [2], in experiment [3], in experiment [4], in experiment [6] and in [7] was “inactive” throughout. Also, the Potency entry in experiment [8], in experiment [9], in experiment [10], in experiment [14], in experiment [11] and in experiment [12] was “inactive” each time. The Potency result in experiment [13] and in experiment [15] was “inactive” throughout. Besides, the outcome in experiment [16] was inactive.

In the case of `CC[N+](CC)(CC(=O)Nc1c(C)cccc1C)Cc1ccccc1`, the Potency entry in [1], in [2], in experiment [3], in experiment [4], in experiment [17] and in experiment [6] was “inactive” in each case. Besides, the Potency result in experiment [7], in experiment [8], in [9], in experiment [10], in [14] and in experiment [11] was “inactive” throughout. Besides, the Potency entry in experiment [12] and in experiment [13] was “inactive” throughout.

As to `NC(=O)c1ncn([C@@H]2O[C@H](CO)[C@@H](O)[C@H]2O)n1`, the Potency entry in experiment [1], in experiment [2], in [3], in experiment [4], in [7] and in experiment [8] was “inactive” each time. Further, the Potency result in [9], in experiment [11], in experiment [12], in [13] and in experiment [15] was “inactive” in each case. Further, the outcome in [16] was inactive.

For the compound `CC(C)(C)NC[C@H](O)COc1nsnc1N1CCOCC1`, the Potency entry in experiment [1], in [2], in experiment [3], in experiment [4], in experiment [7] and in experiment [8] was “inactive” each time. The Potency result in experiment [9], in experiment [10], in [14], in experiment [11], in [12] and in experiment [13] was “inactive” each time.

Take `COc1ccccc1[N+](=O)[O-]`: the Potency entry in experiment [1], in experiment [2], in experiment [3], in [4], in [7] and in experiment [8] was “inactive” each time. The Potency entry in experiment [9], in experiment [10], in experiment [14], in experiment [11], in experiment [12] and in experiment [13] was “inactive” in each case. The Potency entry in experiment [15] is “inactive”. Also, the call in experiment [16] was inactive.

In the case of `Oc1ccc(Cc2ccccc2O)cc1`, the Potency in experiment [1] is 43.3 µM (active); in experiment [9] it was 43.8 µM (active) and 48.6 µM (active). The Potency entry in experiment [2], in [4], in [5], in experiment [17], in experiment [6] and in experiment [7] was “inactive” each time. Further, the Potency result in experiment [8], in experiment [14], in [11], in experiment [12], in experiment [13] and in experiment [15] was “inactive” in each case. In addition, the compound was called inactive in experiment [16].

Take `O=C1O[C@H]([C@H](O)CO)C(O)=C1O`: the Potency entry in [1], in [2], in experiment [3], in experiment [4], in [6] and in experiment [7] was “inactive” throughout. The Potency entry in [8], in experiment [9], in experiment [10], in [14], in experiment [11] and in [12] was “inactive” each time. Moreover, the Potency result in [13] is “inactive”.

As to `COC(=O)CCCCC(=O)OC`, the Potency entry in experiment [1], in experiment [2], in experiment [3], in experiment [4], in experiment [5] and in experiment [7] was “inactive” each time. For the same compound, the Potency entry in experiment [8], in experiment [9], in experiment [10], in [14], in experiment [11] and in [12] was “inactive” throughout. Further, the Potency result in experiment [13] and in experiment [15] was “inactive” throughout. Moreover, in [16], the result was inactive.
